MITF TRPM1 inh: inhibitors of MITF-driven TRPM1 promoter in melanoma cells; SK-MEL-5 TRPM1 promoter luciferase, 24 h; inhibition, % at 12.5 µM; hit rate 0.83% among 330,000;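 active = mean inhibition across replicates of 60% or more, whatever share of single replicates reaches that level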
TWEAK Fn14 block: inhibitors of TWEAK-Fn14 interaction signaling; TWEAK-stimulated Fn14 reporter cells, luciferase luminescence, 8 h; inhibition, % at 10 µM; hit rate 2% among 360,000; AID 1159606; in the data active = inhibition above about 50%
TROY signal inh: inhibitors of TROY-dependent NF-kB signaling | AID 1347056 | Q293 LMP1-TROYcd NF-kB luciferase reporter, 4 h | hit rate 0.98% among 360,000 | inhibition, % at 10 µM;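 active = compounds whose plate-normalised and pattern-corrected inhibition of the luciferase reporter signal at the single screening dose is 50% or more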
HIF-2a block: blocks HIF-2a reporter activity; 786-0 RCC cells HIF-2a reporter, luciferase luminescence, overnight; inhibition, % at 18.8 µM; hit rate 0.72% among 360,000;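 active = inhibition of the luminescence signal of 40% or more relative to plate controls, in a single-dose primary screen at 18.75 µM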
LMP1 NFkB inh: reduces LMP1-driven NF-kappaB luciferase signal; inhibition, % at 12.5 µM; hit rate 0.69% among 350,000; LMP1-induced NF-kappaB luciferase reporter cells, luminescence; in the data active = inhibition above about 41%;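 also: 0% = neutral control wells and 100% = reference inhibitor control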
Peg3 promoter: Peg3 promoter activity inhibition; HeLa PEG-Prom luciferase reporter, luminescence, overnight; inhibition, % at 20 µM; hit rate 1.7% among 360,000;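 active = inhibition of at least 50% at 20 µM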
Numbers without * were called inactive; / = no result given. Hits are enriched below; roughly 4% of the tested compounds scored in any of these assays.

SMILES | MITF TRPM1 inh | TWEAK Fn14 block | TROY signal inh | HIF-2a block | LMP1 NFkB inh | Peg3 promoter
CCOC(=O)C1CCN(CC(=O)Nc2c(C(=O)OC)[nH]c3cccc(Cl)c23)CC1 | 10 | -1 | 7 | 1 | -2 | 13
COc1ccc2sc(N(CCCN(C)C)C(=O)c3nc4ccccc4s3)nc2c1 | 7 | -2 | 3 | -82 | -8 | -57
COc1ccc(/C=C2\SC(=S)N(CCCC(=O)N3CCCCC3CCO)C2=O)cc1 (stereo not given) | 25 | 34 | 28 | 83* | 7 | 34
Nc1cccc(-c2nc3ccc(N)cc3s2)c1 | -35 | 78* | 13 | -9 | 12 | -7
Cc1noc(C(F)(F)F)c1C(=O)NNC(=O)c1ccccc1 | 2 | 13 | -9 | 17 | -11 | 17
O=C(CN1C(=O)C(c2ccccc2)Oc2cccnc21)NCc1ccccc1F (stereo not given) | 6 | 18 | -11 | 4 | 57* | 6
O=C(C(c1ccccc1)N1CCOCC1)N1CCOCC1 (stereo not given) | -8 | 4 | 0 | 18 | -2 | 3
COc1cc(O)c(CC=C(C)C)c(O)c1C(=O)CCc1ccc(O)cc1 | -11 | 81* | 71* | -303 | -42 | 13
CC(=O)Nc1cccc(NC(=O)CSc2ncc(C(=O)Nc3ccccc3)c(=O)n2C)c1 | 67* | 2 | 14 | 1 | -12 | 105*
NC(Cc1ccc(Cl)cc1)c1csc(Nc2cc(Oc3ccccc3)ncn2)n1 (stereo not given) | / | 1 | 4 | 0 | / | 108*
Cc1cc(C)n(CC(=O)N/N=C/c2ccc([N+](=O)[O-])s2)n1 | 47 | 7 | -16 | 4 | -5 | -10
Cc1nc(NC(=O)c2cccc(-c3cc4ccccc4oc3=O)c2)ccc1Br | 7 | -42 | -68 | -55 | -8 | 79*
CCCCCCC(=O)N(O)C1CC(=O)N(c2ccc(F)cc2)C1=O (stereo not given) | 4 | -34 | 15 | -118 | 38 | 29
COc1cc(C)c2sc3ccccc3c(=O)c2c1NCCN(C)C | / | -103 | -71 | -34 | -4 | 100*
CC1CCc2nc(NC(=O)C3CC3)sc2C1 (stereo not given) | -35 | -27 | -60 | -194 | 4 | -207
O=C(N/N=C/c1cccc(F)c1)c1c(O)c2c([nH]c1=O)CCCC2 | -41 | -10 | 53* | -193 | 3 | -245
Cc1ccc2c(Cl)c(C(=O)Nc3cccnc3)sc2c1 | -98 | 58* | -20 | -240 | -10 | -275
Cc1nc(C)c(C(=O)Nc2nc3c(C)cccc3s2)o1 | 18 | 70* | 35 | -11 | -3 | 7
Cc1cccc(OCC(=O)Nc2cc(NC(=O)COc3cccc(C)c3C)cc(C(=O)O)c2)c1C | 19 | -17 | -8 | -30 | -1 | -2
NC(=S)N/N=C/c1ccccc1OCCSc1ccc(Cl)cc1 | -7 | 61* | 20 | -21 | -21 | 7
O=C(O)c1cccc(-c2noc(-c3cccc(Cl)c3)n2)c1 | 92* | 29 | -39 | 79* | 80* | 54*
CCCNC(=O)c1ccc(Cn2cc(-c3ccc(OC)cc3)nc2C(C)N)cc1 (stereo not given) | -32 | -4 | -51 | -126 | -5 | -118
CC(C)(C(=O)N1CCC1(C)C(=O)NS(=O)(=O)c1ccc(C#N)cc1)c1ccccc1 (stereo not given) | / | 3 | 10 | 5 | / | 14
COc1ccc(C2=NN(C(=O)c3ccccc3)C(c3ccc(OC)c(OC)c3)C2)c(OC(C)=O)c1 (stereo not given) | 5 | 7 | -10 | 2 | -1 | -4
CC1CCCCC1NC(=O)CCn1ccc2cc(S(=O)(=O)N3CCCC3)ccc21 (stereo not given) | -17 | 10 | -21 | 7 | 4 | 13
SMILES | MITF TRPM1 inh | TWEAK Fn14 block | TROY signal inh | HIF-2a block | LMP1 NFkB inh | Peg3 promoter
O=C(CNc1cccc2ccccc12)N/N=C/c1ccc([N+](=O)[O-])cc1 | 14 | 82* | -1 | -2 | -14 | 19
NC(=S)NN=C1c2cc(OCCN3CCOCC3)ccc2-c2ccc(OCCN3CCOCC3)cc21 | 79* | 6 | 75* | 19 | -5 | 107*
O=C(NC12CC3CC(CC(C3)C1)C2)c1ccc(-c2ccc(Cl)cc2)o1 | -45 | 36 | 54* | -247 | -49 | -326
O=[N+]([O-])c1ccc(N2CCN(Cc3ccccc3)CC2)c2c1no[n+]2[O-] | / | 39 | -15 | 24 | -43 | 95*
CCC(CC)COC(=O)C1=C(C)NC(=O)NC1c1ccc(N(C)C)cc1 (stereo not given) | -5 | -25 | 4 | 25 | 0 | 35
N#CC(=C=[N-])c1nc2ccccc2nc1-[n+]1cccc(NC(=O)c2ccccc2)c1 | 19 | 75* | -13 | 3 | 1 | -7
O=C1c2ccc3c4c(ccc(c24)C(=O)N1c1cccc(O)c1)CC3 | -1 | -72 | -46 | 16 | -1 | -21
COc1ccc(-c2csc(N3C(=O)C4C5c6ccccc6C(c6ccccc65)[C@@H]4C3=O)n2)cc1 (stereo not given in full) | -5 | 7 | -12 | 12 | 0 | 14
Cc1ccc(NC2(C#N)CCCC2)cc1 | -12 | -4 | -23 | 1 | -8 | -6
Cc1ccc(NC2=C(Cl)C(=O)c3ccccc3C2=O)cc1 | 103* | 11 | -39 | -55 | -6 | 96*
O=C(NCc1ccccn1)C1CCN(S(=O)(=O)c2ccccc2)CC1 | 6 | 88* | / | 8 | 0 | 20
COc1cc(-c2noc(C)c2/C=C/c2ccc(OC(C)=O)cc2)cc(OC)c1OC | 28 | 52* | 5 | -2 | 11 | -34
CCOC(=O)c1cc([N+](=O)[O-])c([N+](=O)[O-])cc1NC(C)=O | 88* | 49 | 6 | 23 | 22 | 109*
CCCNC(=O)c1ccccc1C(=O)NCCC | 6 | 89* | 2 | 13 | -2 | 11
CC1(c2nnnn2Cc2ccccc2)CCC(=O)N1Cc1ccc(F)cc1 (stereo not given) | / | 5 | -9 | -2 | / | /
CCCC1/C(=N/O)CC(c2ccccc2)NC1c1ccccc1 (stereo not given) | 3 | 44 | 25 | 21 | 0 | 60*
Cc1c(C)n(Cc2ccccc2)c2ncnc(Cl)c12 | 11 | 65* | 38 | 27 | 29 | 29
